Experimental data taken from PubChem BioAssay AID493200 (National Center for Advancing Translational Sciences (NCATS), 2011).
Inconclusive results are not listed. Activity calls are given as the source filed them. Calls follow the shape of the dose curve; as a rule, active = well fitted activation curve with a large enough effect; inconclusive = small, poorly fitted or top-dose-only effect; inactive = no such curve, though single readings can be large or run the other way.

test: qHTS Assay for Rab9 Promoter Activators: Initial hit validation from the primary screen; details: Huh7 Rab9 promoter luciferase reporter, 24 h; series mostly up to 46.1 µM; activation: at the top concentration; as to activation: % of control where 0% means no effect
Procedure, shortened: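 Huh7 cells stably carrying a Rab9 promoter–luciferase construct, plated in reduced-serum medium with 10% FBS, rested 2 h, then exposed to compounds in DMSO for 24 h at 37C. Luminescence read 10 min after adding Amplite luciferase reagent.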
Potency is read from the fitted curve at half-maximal effect.

| SMILES | Potency | activation |
| --- | --- | --- |
| Cc1ccc(N=Cc2sc(O)c3ccccc23)c(C)c1 | 2.23 µM (active) | – |
| N#C/C(=C\c1ccc[nH]1)C(=O)Nc1ccccc1Cl | 3.53 µM (active) | – |
| O=C(CCCN1C(=O)C(c2ccccc2)Oc2cccnc21)Nc1ccccc1Cl (centres undefined) | – | -7.99% (inactive) |
| CNC(=O)Cn1nc(C)c2ccccc2c1=O | – | -1.21% (inactive) |
| CC(Sc1ncnc2c1cnn2-c1ccccc1)C(=O)Nc1ccc(N2CCOCC2)cc1 (centres undefined) | – | 8.63% (inactive) |
| Cc1csc(NC(=O)CSc2nnc(-c3ccncc3)o2)n1 | 25 µM (active) | – |
| C=CCn1c(C)nnc1SCC(=O)Nc1nccs1 | – | 1.83% (inactive) |
| O=C(CCNC(=O)c1ccc(Br)o1)NCc1ccc(Cl)cc1 | – | 0.0639% (inactive) |
| Nc1nc(SCCO)[nH]c(=O)c1NC(=O)c1ccco1 | – | 6.14% (inactive) |
| O=C(CSc1nnc(Cc2cc(=O)[nH]c(=O)[nH]2)n1-c1ccc(Cl)cc1)NC1CCCC1 | – | -2.05% (inactive) |
| Cc1ccc(CNC(=O)Nc2ccc(C)cc2)cc1 | 19.9 µM (active) | – |
| CCCCCCC(=O)Nc1ccc(C(=O)N/N=C/c2cccnc2)cc1 | – | 13.3% (inactive) |
| COc1ccc2oc(=O)c(C(=O)NC(C)c3ccccc3)cc2c1 (centres undefined) | – | 3.92% (inactive) |
| Cc1ccc(C#N)c(SCC(=O)Nc2nccs2)n1 | 0.791 µM (active) | – |
| O=[N+]([O-])c1cnccc1Nc1ccc(F)cc1 | – | -3.24% (inactive) |
| Cc1ccc(C(=O)Nc2ccc(N3CCN(C)CC3)nc2)cc1 | 25 µM (active) | – |
| CCCc1cc(C(=O)Nc2ccccc2SC)no1 | 25 µM (active) | – |

| SMILES | Potency | activation |
| --- | --- | --- |
| COc1cccc(NC(=O)CN2C(=O)CSc3ccc(S(=O)(=O)N4CCC(C)CC4)cc32)c1 | – | -20.2% (inactive) |
| Cc1ccc(NC(=O)c2cccc(N3C(=O)CCC3=O)c2)nc1 | – | 9.67% (inactive) |
| CCCCn1c(Nc2ccc(OC)cc2)nc2ccccc21 | – | 5.74% (inactive) |
| Cc1[nH]n(-c2cccc3ccccc23)c(=O)c1/C=N/c1sc2c(c1C#N)CCC2 | – | 6.46% (inactive) |
| COc1ccccc1C(=O)Nc1nnc(SCC(=O)NC2CCCC2)s1 | 0.888 µM (active) | – |
| COc1ccc(S(=O)(=O)NC(C(=O)NCCc2ccccn2)C(C)C)cc1 (centres undefined) | – | 1.37% (inactive) |
| COC(=O)CSc1nc2cc3c(cc2cc1C#N)OCO3 | 0.353 µM (active) | – |
| Cc1ccc(S(=O)(=O)/N=C2\C=C(Nc3cccc(C(=O)O)c3)C(=O)c3ccccc32)cc1 | – | -45.7% (inactive) |
| Cc1cccc(C)c1NC(=O)Nc1cccs1 | – | -4.81% (inactive) |
| COc1ccc(/C=C\C(=O)c2c(O)ccc3c(C)cc(=O)oc23)cc1OC | – | -38.2% (inactive) |
| CCOC(=O)c1cc2sccc2n1CC(=O)N1CCCc2ccccc21 | – | -13.2% (inactive) |
| COC(=O)c1sccc1NC(=S)OC | – | -1.18% (inactive) |
| COc1ccc(NC(=O)CN(C)C(=O)c2ccc(=O)[nH]c2)cc1 | – | 1.74% (inactive) |
| O=C(O)CSc1nnc(-c2ccncc2)n1CCc1ccccc1 | – | 6.2% (inactive) |
| Cc1ccc(C(=O)NCc2ccc3c(c2)OCO3)cc1C | 25 µM (active) | – |
| COC(=O)c1cn(NC(=O)C2CCCCC2)c(=O)c2ccccc12 | – | -5.53% (inactive) |
| COc1ccc(-c2csc(Nc3ncccn3)n2)cc1C | 0.281 µM (active) | – |
